Data from the supplement of paper PMC7156485.

What was measured:
Settings in all cases: concentration: 10 µM; 24 h
HCC1569 [1] = experiment: cell number relative to DMSO (% of DMSO); higher = more cells (less growth inhibition / toxicity)
In short: (§1)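 Six fields per well were imaged at ×10 after the cells were fixed in 3.7% formaldehyde and stained with a rabbit anti-H1.0 antibody, an AlexaFluor 647 secondary and DAPI. The HCC1569 and TDF cells had been plated at 800 per well in 384-well plates (RPMI, 10% FBS) and treated in triplicate with compounds at 10 µM for 24 h at 37 °C. The values are the median of replicates of H1.0 nuclear intensity or cell number, as percent of the plate control. Smoothing for positional effects was applied to HCC1569 data.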

TDF [2] = experiment: as above
In short: as §1

TDF [3] = experiment: H1.0 immunofluorescence intensity relative to DMSO (% of DMSO); higher = stronger H1.0 induction, active = 120 or more
In short: as §1

HCC1569 [4] = experiment: H1.0 immunofluorescence intensity relative to DMSO (% of DMSO); higher = stronger H1.0 induction, active = 140 or more
In short: as §1
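Throughout, for H1.0 immunofluorescence intensity relative to DMSO: TDF is a line of transformed human dermal fibroblasts of mesenchymal origin.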
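Throughout, for cell number relative to DMSO: TDF denotes transformed human dermal fibroblasts of mesenchymal origin.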

Structure (SMILES)	cell number (HCC1569 [1])	cell number (TDF [2])	H1.0 immunofluorescence intensity (TDF [3])	H1.0 immunofluorescence intensity (HCC1569 [4])
Cc1cc(N)c2ccccc2[n+]1CCCCCCCCCCCCCC[n+]1c(C)cc(N)c2ccccc21.[I-].[I-] [Dequalinium analog, C-14 linker]	101	102	95.7 (inactive)	100 (inactive)
COC(=O)C1=C(C)NC(C)=C(C(=O)OCCN(C)Cc2ccccc2)C1c1cccc([N+](=O)[O-])c1.Cl (configuration not stated) [Nicardipine hydrochloride]	96.7	103	99.2 (inactive)	100 (inactive)
COc1cc2ncnc(Nc3ccc(Cl)cc3Cl)c2cc1OC [Ste11 MAPKKK Activation Inhibitor]	83.8	97.5	89.8 (inactive)	130 (inactive)
CCC(C)(C)c1ccc(CC(C)CN2CC(C)OC(C)C2)cc1 (configuration not stated) [Amorolfine]	94.1	98.9	94.6 (inactive)	110 (inactive)
CNCCCC12CCC(c3ccccc31)c1ccccc12.Cl [Maprotiline.HCl]	100	90.4	94.5 (inactive)	119 (inactive)
CCCCCCCCCCCCCCCCn1cc[n+](Cc2ccccc2)c1C.[I-]	99.1	103	103 (inactive)	106 (inactive)
O=C(CO)N1CCC(c2[nH]nc(-c3ccc(Cl)cc3)c2-c2ccncn2)CC1	93.2	105	91.3 (inactive)	96 (inactive)
O=C(Nc1ncc([N+](=O)[O-])s1)c1ccc([N+](=O)[O-])c(Cl)c1 [3-chloro-4-nitro-N-(5-nitrothiazol-2-yl)benzamide]	84.1	83.6	108 (inactive)	122 (inactive)
COC(=O)[C@@H](N)CSCC=C(C)CCC=C(C)CCC=C(C)C [S-Farnesyl-L-cysteine methylester]	106	94.7	95.6 (inactive)	103 (inactive)
CCC(Sc1nnc2c(n1)[nH]c1ccccc12)C(=O)N1c2ccccc2Sc2ccccc21 (configuration not stated)	96.4	96.3	103 (inactive)	700 (active)
CC12CCC(=O)C=C1C=CC1C2CCC2(C)C1CCC21CCC(=O)O1 (configuration not stated) [Canrenone]	99.6	103	89.7 (inactive)	102 (inactive)
O=c1ccc2cc(O)c(O)cc2o1 [Esculetin]	101	94.7	99.6 (inactive)	101 (inactive)
C#CCN(C)Cc1ccccc1.Cl [Pargyline hydrochloride]	114	105	91.7 (inactive)	101 (inactive)
CN(C)CCn1cc(S(=O)(=O)c2cccc(F)c2)c2cccnc21	99.5	74.4	127 (active)	111 (inactive)
CN1CCN(CCC=C2c3ccccc3Sc3ccc(S(=O)(=O)N(C)C)cc32)CC1.Cl [Thiothixene hydrochloride]	95	107	98.5 (inactive)	96.8 (inactive)
Clc1ccc(C(Cn2ccnc2)OCc2ccsc2Cl)c(Cl)c1 (configuration not stated) [Tioconazole]	102	94.9	103 (inactive)	113 (inactive)
Br.CN1CCc2cc(O)c(O)cc2C(c2ccccc2)C1 (configuration not stated)	105	98.2	89.8 (inactive)	105 (inactive)
Cl.Oc1ccc(Nc2nc(-c3ccc(Cl)cc3)cs2)cc1 [Sphingosine Kinase Inhibitor]	69.3	75.1	110 (inactive)	193 (active)
CC(C)(C#N)c1cc(Cn2cncn2)cc(C(C)(C)C#N)c1 [Anastrozole]	102	101	99.4 (inactive)	102 (inactive)
CCCCC#Cc1nc(N)c2ncn(C3OC(C(=O)NCC)C(O)C3O)c2n1 (configuration not stated)	93.3	99.3	95.2 (inactive)	110 (inactive)
COc1cc(C(=O)NS(=O)(=O)c2ccccc2C)ccc1Cc1cn(C)c2ccc(NC(=O)OC3CCCC3)cc12 [Zafirlukast]	101	110	90.1 (inactive)	105 (inactive)
O=C1OC(CN2CCOCC2)CN1/N=C/c1ccc([N+](=O)[O-])o1 (configuration not stated)	102	96.5	96.7 (inactive)	104 (inactive)
COc1ccc2c(c1)c(CC(=O)O)c(C)n2Cc1ccc(Cl)cc1 [1-(4-Chlorobenzyl)-5-methoxy-2-methylindole-3-acetic acid]	104	91	96.8 (inactive)	103 (inactive)
